These results are taken from PubChem BioAssay (Tox21).

Molecules are shown by their SMILES. Inconclusive results are not listed. The source made the active and inactive calls. The call rests on the fitted dose curve; in most records, active means well fitted inhibition curve with a large enough effect in the signal ratio in the repeat runs (not every such curve was filed as active); inconclusive means weak or mixed curves, or effect the other way; inactive means no such curve, though single readings can be large or run the other way; the % refers to the signal ratio.

This assay deals with Bile acid receptor (Homo sapiens) (UniProt Q96RI1). Briefly: qHTS assay to identify small molecule antagonists of the farnesoid-X-receptor (FXR) signaling pathway (AID 743217). To be noted: HEK293T FXR-UAS-bla, beta-lactamase ratio, CDCA-stimulated, 16 h; series mostly up to 62.6 µM. The text has this: U.S. Tox21 Program National Center for Advancing Translational Sciences [NCATS] NIH Chemical Genomics Center [NCGC] U.S. Environmental Protection Agency [EPA] National Institutes of Environmental Health Sciences [NIEHS] National Toxicology Program [NTP] U.S. Food and Drug Administration [FDA] Tox21 Assay Overview: The farnesoid-X-receptor (FXR), a nuclear hormone receptor, is highly expressed in liver, intestine, kidney and adrenal cortex. Natural ligands of FXR are the bile acids (Cholic acid, Chenodeoxy cholic acid etc). FXR is an important regulator of diverse metabolic pathways, including the bile acid homeostasis, lipid and glucose metabolisms. FXR regulates the expression of target genes by binding either as a monomer or as a heterodimer with the retinoid X receptor (RXR). Numerous studies have reported that FXR exerts protective function during cholestasis, diabetes, liver regeneration, and cancer. To identify compounds that inhibit FXR signaling, GeneBLAzer FXR-UAS-bla HEK 293T cell line (Invitrogen, Carlsbad, CA) containing a beta-lactamase reporter gene under the control of a UAS response element was used to screen the Tox21 10K compound library.
Chain of Bile acid receptor (Homo sapiens) (Q96RI1 whole entry, looked up): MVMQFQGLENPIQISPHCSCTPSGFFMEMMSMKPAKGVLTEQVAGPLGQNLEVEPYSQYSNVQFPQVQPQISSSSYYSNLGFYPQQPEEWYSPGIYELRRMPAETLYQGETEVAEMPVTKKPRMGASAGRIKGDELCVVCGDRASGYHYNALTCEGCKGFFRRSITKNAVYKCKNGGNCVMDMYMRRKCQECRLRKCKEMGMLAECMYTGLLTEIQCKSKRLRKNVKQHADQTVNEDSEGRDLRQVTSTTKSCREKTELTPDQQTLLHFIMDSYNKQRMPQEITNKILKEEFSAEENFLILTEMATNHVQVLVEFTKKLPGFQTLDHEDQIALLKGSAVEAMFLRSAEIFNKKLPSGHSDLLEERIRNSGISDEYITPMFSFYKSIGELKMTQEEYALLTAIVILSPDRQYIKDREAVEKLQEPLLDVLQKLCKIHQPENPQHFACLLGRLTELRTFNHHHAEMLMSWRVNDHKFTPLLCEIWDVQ
Tox21 Assay Protocol Summary: FXR-bla cells were dispensed at 5000 cells/5uL/well in 1536-well black wall/clear bottom plates using a Multidrop Combi (Thermo Fisher Scientific, Waltham, MA) dispenser. After the assay plates were incubated at 37C and 5% CO2 for 5 h, 23 nL of compounds dissolved in DMSO, positive controls or DMSO only was transferred to the assay plate by a Pintool station (Kalypsys, San Diego, CA), followed by addition of 1 uL Chenodeoxycholic acid (50 uM, final concentration in the wells). The assay plates were incubated at 37C for 16 h. After 1 uL of LiveBLAzerTM B/G FRET substrate was added using a Bioraptr Flying Reagent Dispenser (FRD) workstation (Beckman Coulter, Indianapolis, IN), the plates were incubated at room temperature for 2 h, and fluorescence intensity was measured by an Envision plate reader (PerkinElmer, Shelton, CT).
Take `[N-]=[N+]=CC(=O)OC[C@H](N)C(=O)O`: the result was inactive.
Then `O=[N+]([O-])c1ccc(Cl)c(Cl)c1`, with “inactive”; and `OCc1ccco1`, with “inactive”; and `O=C(O)C(Br)Br`, with “inactive”.
With `COc1nc(NC(C)C)nc(NC(C)C)n1`, the outcome was inactive.
Then `Nc1ccc(N)cc1`, with “inactive”.
Regarding `Cc1cccc(N)c1C`, the result was inactive.
Regarding `CCCOC(=O)c1ccccc1C(=O)OCCC`, the result was inactive.
Regarding `Cl[C@H]1OCCO[C@@H]1Cl`, the result was inactive.
Then `Cc1cc(O)ccc1Cl`, with “inactive”; and `CNc1cnn(-c2cccc(C(F)(F)F)c2)c(=O)c1Cl`, with “inactive”; and `CSc1nnc(C(C)(C)C)c(=O)n1N`, with “inactive”.
Then `Nc1cccc(Cl)c1`, with “inactive”; and `CC(=O)C1CCOC1=O` (stereo not given), with “inactive”.
Consider `Clc1cnc(Oc2ccc(Oc3ncc(Cl)cc3Cl)cc2)c(Cl)c1`, for which the outcome was inactive.
On to `CNC(=O)O/N=C/C(C)(C)S(C)=O` (stereo not given), for which the result was inactive.
As to `FC(F)(F)c1ccc(Cl)cc1`, the result was inactive.
Turning to `C[C@H]1C(=O)O[C@@H]2CCN3CC=C(COC(=O)[C@](C)(O)[C@]1(C)O)[C@H]23`, the result was inactive.
`C=CCN=C=S`: the outcome was inactive.
Then `CNC(=O)O/N=C/C(C)(C)SC`, with “inactive”.
Regarding `OCCCCO`, the outcome was inactive.
Then `ClCCOCCCl`, with “inactive”; and `CCOc1ccc(N)cc1`, with “inactive”.
In the case of `O=C(O)Cc1ccccc1`, the result was inactive.
In the case of `Cc1cccc(C)c1N`, the outcome was inactive.
For the compound `COP(=S)(OC)SCN1C(=O)c2ccccc2C1=O`, the result was inactive.
Under `O=C(O)C1C(C(=O)O)C2(Cl)C(Cl)=C(Cl)C1(Cl)C2(Cl)Cl` (stereo not given) stands “inactive”; under `Nc1nc(N)nc(NC2CC2)n1`, “inactive”; under `N#CN=C(N)N`, “inactive”.
Then `CNC(=O)Oc1cccc2ccccc12`, with “inactive”; and `O=C(O)CCCc1ccc(N(CCCl)CCCl)cc1`, with “inactive”.
As to `CNCC(O)c1ccc(O)cc1` (stereo not given), the outcome was inactive.
Regarding `COC(=O)Nc1cccc(OC(=O)Nc2cccc(C)c2)c1`, the result was inactive.
Take `Nc1cc(Cl)cc(Cl)c1`: the outcome was inactive.
For the compound `C=CC(=O)OCCCCCC(C)C`, the outcome was inactive.
Take `c1ccc2c(c1)CCCC2`: the outcome was inactive.
Under `Cc1cccc(C)c1NC(=O)CN1CCCC1=O` stands “inactive”.
As to `CCCCC(CC)C(=O)Cl` (stereo not given), the outcome was inactive.
As to `CC(C)CCCCCCOC(=O)c1ccccc1C(=O)OCCCCCCC(C)C`, the outcome was inactive.
Under `Nc1ncc([N+](=O)[O-])s1` stands “inactive”.
